Compounds without any hit were thinned out: in the full panel of roughly 83,000, 20% have a hit.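 Treatment: one concentration, 48 hours, 96-well format. Scoring: percent growth, with anything below 10 considered active.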 Values without a mark were called inactive. The source made the active and inactive calls.
How the values were obtained:
Experiment in all cases: NCI-60 one-dose screen, 48 h (100 = growth as untreated, 0 = no growth, -100 = all killed)
Conditions in all cases: 10 µM unless noted
HCT-15 colon = tested on: HCT-15 colon
HT29 colon = tested on: HT29 colon
SNB-75 CNS = tested on: SNB-75 CNS
SNB-19 CNS = tested on: SNB-19 CNS
U251 CNS = tested on: U251 CNS
PC-3 prostate = tested on: PC-3 prostate
SK-MEL-5 melanoma = tested on: SK-MEL-5 melanoma
UACC-62 melanoma = tested on: UACC-62 melanoma
SK-MEL-28 melanoma = tested on: SK-MEL-28 melanoma
SK-MEL-2 melanoma = tested on: SK-MEL-2 melanoma
EKVX NSCLC = tested on: EKVX NSCLC
SN12C renal = tested on: SN12C renal
UO-31 renal = tested on: UO-31 renal
TK-10 renal = tested on: TK-10 renal
ACHN renal = tested on: ACHN renal
CAKI-1 renal = tested on: CAKI-1 renal
A498 renal = tested on: A498 renal
CCRF-CEM leukemia = tested on: CCRF-CEM leukemia
MOLT-4 leukemia = tested on: MOLT-4 leukemia

Structure (SMILES) | growth (HCT-15 colon) | growth (HT29 colon) | growth (SNB-75 CNS) | growth (SNB-19 CNS) | growth (U251 CNS) | growth (PC-3 prostate) | growth (SK-MEL-5 melanoma) | growth (UACC-62 melanoma) | growth (SK-MEL-28 melanoma) | growth (SK-MEL-2 melanoma) | growth (EKVX NSCLC) | growth (SN12C renal) | growth (UO-31 renal) | growth (TK-10 renal) | growth (ACHN renal) | growth (CAKI-1 renal) | growth (A498 renal) | growth (CCRF-CEM leukemia) | growth (MOLT-4 leukemia)
CCOC(=O)C1=C(N)N(c2ccccc2)C2=C(C(=O)CC(C)(C)C2)C1c1cccc(Cl)c1Cl (stereo not drawn) | 65.8% | 72.7% | 56.8% | 41.7% | 55.2% | 35.3% | 77.6% | 55.6% | 91% | 86.5% | 57.5% | 63% | 75.5% | 95.2% | 57.9% | 47.4% | 128% | 54.8% | 39.5%
N/C(=N\c1nc2ccccc2s1)NC(=O)NCCCCCCO | 57.7% | 76.2% | 20.6% | 51.6% | 69% | 47.3% | -3.23% (active) | 49.1% | 76.5% | 50.1% | 19.6% | 45.5% | 43.5% | 51.2% | 39.5% | 32% | 61% | 60.3% | 4.34% (active)
CC1=C(C(=O)c2ccccc2)C(c2cccc(Cl)c2Cl)n2c(nc3ccccc32)N1 (stereo not drawn) | 68.7% | 54.6% | 43% | 39.3% | 16.9% | 45% | 54.5% | 36.6% | 90.2% | 76% | 46.3% | 53.6% | 67.7% | 102% | 71.9% | 47% | 116% | 40.5% | 45.6%
C/C(=N\N=C\c1cc([N+](=O)[O-])ccc1Cl)c1ccc2c(c1)Nc1ccccc1S2 | 72.4% | 72.2% | 5.46% (active) | 51.6% | 7.09% (active) | 82.4% | 78.6% | 69.6% | 90.7% | 90.5% | 48.5% | 12.4% | -13.7% (active) | 8.88% (active) | -43.5% (active) | 31.3% | 6.23% (active) | 55% | 44%
O=C(O)c1ccc(-c2ccc(/C=N/NC(=O)c3[nH]c4ccc(Br)cc4c3-c3ccccc3)s2)cc1 | -34.6% (active) | -7.12% (active) | -11.3% (active) | 14.4% | 14.5% | 18.7% | -49.6% (active) | -51.9% (active) | 11.9% | -43% (active) | 13.3% | 11.5% | 24.7% | 22.8% | 14.2% | 20% | 40% | 7.68% (active) | 10.7%
C=CC[N+](C)(C)CCn1c2ccccc2c2nc3cc(C)c(C)cc3nc21 | 106% | 105% | 88.5% | 19.2% | 72.9% | 97.4% | 63.7% | 97.1% | 79.6% | 112% | 89.7% | 14.2% | 71% | 106% | 107% | 90% | 115% | 102% | 116%
COc1cc2c(c(OC)c1OC)C(=O)CC(c1cccc(NC(=O)c3cc(N)ccc3Cl)c1)O2 (stereo not drawn) | 22.3% | 79.9% | 43.7% | 77.4% | 65.6% | 47.3% | 35.8% | 61.7% | 56.8% | 32.7% | 78.7% | 64.6% | 51.5% | 106% | 50.6% | 50.3% | 105% | 22.5% | 21.5%
COc1ccc(C(=O)/C=C/c2ccc(OCc3ccccc3)c(OC)c2)cc1OC | 9.77% (active) | 15.1% | -15.9% (active) | 14.4% | 10.1% | 37% | 34.9% | 29% | 70.4% | 72.7% | 80.4% | 1.82% (active) | 31.4% | 62.7% | 38.3% | 38.8% | 102% | 9.36% (active) | 9.48% (active)
N#Cc1c(-c2ccccc2Cl)cc(-c2c[nH]c3ccccc23)[nH]c1=O | 48.7% | 107% | 25.7% | 69.5% | 67% | 72.8% | 63.8% | 50.3% | 65.3% | 49% | 68.1% | 61.5% | 58.7% | 102% | 63.9% | 55.5% | 116% | 32.2% | 34.7%
COc1cc(CNC(=O)/C=C/c2ccc3c(c2)OCO3)ccc1OCc1cn(-c2cccc(C(F)(F)F)c2)nn1 | 38.2% | 17.6% | 41.1% | 33.1% | -32.9% (active) | 0.703% (active) | 33.2% | -29.2% (active) | 5.76% (active) | 54% | 6.68% (active) | 21.4% | -4.4% (active) | 19.9% | 0.888% (active) | 6.02% (active) | 57.7% | 52.2% | 48.8%
Cc1ncsc1-c1ccc(CNC(=O)[C@@H]2C[C@@H](O)CN2C(=O)[C@@H](NC(=O)C2(F)CC2)C(C)(C)C)c(OCCOCCOCCOCCOc2nc(Nc3cc(S(C)(=O)=O)ccc3N[C@@H](c3cccc4c3OC(F)(F)O4)c3ncccc3Cl)nc(N3CCNCC3)n2)c1 | 99.4% | 88.1% | 63.2% | 64.8% | 65.8% | 71.7% | 65.4% | 84.8% | 89.2% | 112% | 80.8% | 80.9% | 98.5% | 109% | 98.9% | 101% | 116% | -9.39% (active) | -5.45% (active)
CC(=O)Nc1ccc(-n2cnc3cc(-c4ccc(O)cc4)ccc32)cc1C(F)(F)F | 16.1% | 26.3% | 8.79% (active) | 27.8% | 18% | 44.8% | 5.35% (active) | 21.1% | 20.5% | 17.4% | 27.3% | 15.6% | 10.3% | 33% | 6.32% (active) | 28.6% | 57.1% | 40.5% | 29.6%
CSc1ccc(NC(=O)c2ccc3nnn(/C(C#N)=C/c4ccccn4)c3c2)cc1 | -66.3% (active) | -89.2% (active) | 63.2% | -73.1% (active) | -81.6% (active) | -20.1% (active) | -99.7% (active) | -65.9% (active) | -72.6% (active) | -96.3% (active) | -99.6% (active) | -99.9% (active) | -100% (active) | -98.5% (active) | -100% (active) | -93.5% (active) | 45.1% | 6.95% (active) | 6.04% (active)
C#CCOc1cc(N(CC)CC)ccc1C(C(=O)NC(C)(C)C)N(C(=O)C1CCc2cc(F)ccc2O1)c1cc(C)cc(C)c1 (stereo not drawn) | 31.9% | 40.4% | 45.7% | 38.3% | 19.5% | 13.2% | 44.7% | 33.8% | 62.9% | -14.6% (active) | 33.3% | 30.9% | 23.2% | 50.3% | 22.7% | 27.9% | 45.8% | 36.3% | 16%
O=C(O)c1cccc(-c2ccc(/C=N/NC(=O)c3[nH]c4ccc(Br)cc4c3-c3ccccc3)s2)c1 | 17.4% | 69% | 29.6% | 26.2% | 27% | 56.9% | 30.1% | 19.5% | 44.2% | 26.3% | 35.2% | 57.5% | 47.9% | 86.8% | 44.1% | 74.7% | 100% | 31% | 45.3%
O=C(COc1ccc(NC(=O)Nc2ccc(Cl)c(Cl)c2)cc1)N=Nc1c(O)[nH]c2ccc(Cl)cc12 | 30.6% | -30.1% (active) | -37.6% (active) | -13.8% (active) | -84.5% (active) | -2.39% (active) | -83.8% (active) | -33.1% (active) |  | -64.9% (active) | 7.69% (active) | -30.4% (active) | 56.8% | 1.73% (active) | 20.9% | -5.97% (active) | -32.4% (active) | 8.9% (active) | -1.42% (active)

From PubChem BioAssay (NCI)
